# Over roughly 33,000 sequences, “E-score (-0.5 to 0.5)” has its median near -0.016; the highest 2% begin near 0.31. The list comes from a sample in which the highest values are over-represented; it also holds similar and randomly drawn sequences.
# Molecular target: Cst6 (UniProt P40535)
# Test: PBM E-score (8-mer binding enrichment) (E-score (-0.5 to 0.5)); higher = stronger / more preferred TF binding
# Conditions: protein concentration: 200 nM; construct: GST-DNA-binding domain
# Method in brief: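 Yeast transcription factors carrying a GST tag, as full-length proteins or DNA-binding domains, were produced by PURExpress in vitro transcription/translation. About 100-200 nM protein was applied to universal all-10-mer Agilent arrays, double-stranded by primer extension on fresh or once-stripped slides. Bound protein was detected with fluorescent anti-GST, and scans were normalised with masliner. The Universal PBM Analysis Suite gave each ungapped eight-base word, pooled with its reverse complement, an E-score, a modified Wilcoxon-Mann-Whitney statistic.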
# Sequence of UniProt P40535 (P40535 whole entry): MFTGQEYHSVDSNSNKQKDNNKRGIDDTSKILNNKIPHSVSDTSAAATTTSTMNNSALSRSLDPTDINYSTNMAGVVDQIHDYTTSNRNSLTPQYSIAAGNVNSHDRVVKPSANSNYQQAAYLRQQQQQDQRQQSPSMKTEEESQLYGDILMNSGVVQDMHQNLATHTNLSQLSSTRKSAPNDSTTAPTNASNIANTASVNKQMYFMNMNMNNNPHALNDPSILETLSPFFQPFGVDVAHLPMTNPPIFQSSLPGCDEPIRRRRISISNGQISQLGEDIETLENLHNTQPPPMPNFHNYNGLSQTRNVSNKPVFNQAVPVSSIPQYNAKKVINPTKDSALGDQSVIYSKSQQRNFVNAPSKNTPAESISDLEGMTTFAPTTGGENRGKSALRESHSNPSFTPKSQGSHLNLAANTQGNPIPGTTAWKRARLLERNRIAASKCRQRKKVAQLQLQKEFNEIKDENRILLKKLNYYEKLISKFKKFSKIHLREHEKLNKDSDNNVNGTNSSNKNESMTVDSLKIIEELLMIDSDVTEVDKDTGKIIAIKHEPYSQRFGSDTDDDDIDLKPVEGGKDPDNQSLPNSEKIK
row,Sequence,PBM E-score
1,CTACGTGA,0.0384
2,CGTCATAG,0.468
3,ATGACGGC,0.365
4,AATGACTA,0.041
5,ATAAGGGC,0.0296
6,AATAAGAG,0.055
7,AAATTTAT,0.234
8,ACGGCTCG,0.312
9,ATAATGGA,0.109
10,ATGACTCA,0.309
11,TCTTGCCA,-0.0736
12,AGGGTAGC,-0.17
13,AGGCGCCT,0.207
14,TCGCGCAA,0.15
15,ATTGCTCC,-0.0682
16,TCATGACA,0.392
17,AGTGGAGC,-0.165
18,TACACAAA,0.311
19,ACGGCGTG,0.314
20,GGGTCACC,-0.153
21,GGGTCGCA,-0.144
22,CACGTTAC,0.143
23,AAAGATGT,0.13
24,CAGACGTA,0.0968
25,AAATTCGC,0.211
26,ACGGTCTA,-0.0035

row,Sequence,PBM E-score
1,ACCCTGCT,-0.34
2,AATGAAAA,0.236
3,TAACCCTA,-0.197
4,CGTGCGGC,0.321
5,ACATCAAG,0.207
6,GTCGTCGA,-0.00727
7,ATACATCA,0.398
8,TCTTAAGA,0.0388
9,AATAATAT,0.305
10,AAGCGTCA,0.336
11,CGTCAACC,0.377
12,CGTATGAG,0.133
13,CATGCGTA,0.15
14,CCTCGTCA,0.308
15,AGAGCGGA,-0.0178
16,TCACGTCA,0.49
17,GTGCGGCA,0.311
18,ACCTTGTA,0.0757
19,CTGGAGCA,-0.0734
20,CTATGTCC,-0.152
21,GGCTCCCC,-0.226
22,CATCATCC,0.345
23,CCGGTGAA,0.0804
24,GACGCATC,0.0635
25,TCCGACGA,-0.0151
26,AGTGCGTC,0.104

row,Sequence,PBM E-score
1,CGCGTCAA,0.211
2,AATTGCGG,-0.0187
3,GAGCCTGC,-0.173
4,CGTGGTGC,-0.177
5,AACCATCC,-0.0939
6,AGTCAACG,-0.102
7,AATCACTA,0.159
8,ATGTCTTC,-0.153
9,GACCGTCA,0.137
10,CTTCTTCC,-0.212
11,AGGGCAGA,-0.248
12,GCCCACGC,-0.238
13,TAGGCTGA,-0.0803
14,ACTCGTCA,0.351
15,CTTGCAGA,-0.138
16,CCCAGGGA,-0.37
17,ACGGTGAT,0.121
18,CCACGGCC,-0.0591
19,AAGTTCAC,-0.0134
20,CATGACCC,-0.0425
21,ACCCCCGC,-0.33
22,AATGATCT,0.215
23,GCAGCAGC,-0.133
24,GGCATACA,-0.102
25,AATTATCT,0.161
26,ATAATAAC,0.205

row,Sequence,PBM E-score
1,AGTAAGGA,-0.0515
2,CCAAAGCC,-0.0189
3,AGGCCGTA,0.0502
4,AAAAATAT,0.309
5,CAAACCCC,-0.178
6,ATCATTGC,0.188
7,GACGTACC,0.349
8,ATCATACC,0.259
9,ATGAGGTG,0.174
10,TAACGTTA,0.149
11,AGCTATGA,0.101
12,AATACGTG,0.176
13,GCACAGAA,0.109
14,AGTGATGC,0.317
15,CATGTCAG,0.144
16,CATGCATG,0.0335
17,ACAATGAC,0.336
18,AGTCTTCA,-0.0551
19,GGGCCTGA,-0.239
20,AATGATGC,0.347
21,ATTACACC,0.089
22,TCTCGTCA,0.329
23,AAAAGTGA,0.306
24,CTTAATAA,0.155
25,ACCGTCGG,-0.194
26,TGACGTCA,0.5

row,Sequence,PBM E-score
1,AGTCACCA,0.0433
2,TCTCATCA,0.181
3,GAACGTAA,0.277
4,GCGGCGCA,0.197
5,ACGTTATA,0.31
6,AAGGCACT,-0.0255
7,ACGTCAAG,0.373
8,CCACGGCA,0.235
9,CCACCTAA,-0.0425
10,ACGCCGAA,0.0504
11,CTAATTAC,0.243
12,TGACGCAA,0.489
13,AGCCGACA,-0.162
14,AGCTAAGC,-0.156
15,TAACGTCA,0.489
16,CATCATCG,0.333
17,ACGGGGCC,0.00152
18,GTCATGCA,0.36
19,GGAAGTCA,-0.14
20,CAATTACA,0.223
21,AATATTGC,0.257
22,CAGGTGAC,0.258
23,GGCGGGCA,-0.0394
24,CCACCGAC,-0.163
25,CGTCTCGA,0.143
26,ACCGTAAC,-0.0255

row,Sequence,PBM E-score
1,AATGAAAG,0.168
2,GAGTATGA,0.169
3,CATGTCAA,0.161
4,ATGCCTCC,-0.0323
5,AAAATGAA,0.155
6,AGGATGTA,0.0787
7,CAGGCTAC,-0.249
8,CATCATTA,0.327
9,CGAAAGCA,-0.0132
10,ACCTGCTA,-0.0708
11,AAATAAAA,0.186
12,GGCGTACC,-0.19
13,ATCATCGA,0.183
14,CCGTCCCC,-0.289
15,AATAATTC,0.205
16,CATCCAGC,-0.0585
17,CCGTCATA,0.363
18,TACCTGCA,-0.0618
19,ACGCTCAT,0.114
20,CCTCAACG,-0.102
21,ACGGCACT,0.352
22,CACCGTTC,-0.0919
23,ATCATTTG,0.165
24,ACGTATGA,0.432
25,AAAATCGA,0.106
26,GCGATGAC,0.413

row,Sequence,PBM E-score
1,AATTTTTA,0.228
2,CTTATAAA,0.138
3,ATCAAATG,0.0892
4,GGCCGTGA,0.14
5,ATAACGTC,0.38
6,CATGTAAC,0.014
7,AAACCATG,-0.0483
8,ACCGTGCC,0.0391
9,CATATATG,0.341
10,ACAAAAAT,0.279
11,AGACAAGG,-0.181
12,CTATATAC,0.338
13,ATCATAAA,0.195
14,CATCATGC,0.362
15,ACACGGCT,0.266
16,GTCACCAA,0.315
17,ATAATAAA,0.325
18,ACGTGCAG,0.0472
19,TTCCAAAA,0.0844
20,ACAGTGAA,0.146
21,TCACCAAA,0.326
22,ACGTCACG,0.49
23,CAATAAAA,0.165
24,ACGTCACC,0.496
25,TGATCGCA,0.0445
26,TAACGTGA,0.284

row,Sequence,PBM E-score
1,ATGCGTCC,-0.213
2,AGACGTCC,-0.00823
3,ACATCATG,0.409
4,CTTCCTTC,-0.24
5,GTGTCAAC,0.0573
6,TATGACCA,0.202
7,GGCGTCCC,-0.225
8,AGGTAAGG,-0.132
9,ACGCCGGG,-0.254
10,AGACATCC,-0.211
11,ACAGAGAT,0.178
12,ATACCACG,0.128
13,CATGATAC,0.251
14,AGCTCCGA,-0.145
15,TGAGGTAA,0.414
16,AGGCCCAC,-0.378
17,GGAGACGA,-0.0641
18,CTCCTAGA,-0.09
19,GGTAGGCA,-0.184
20,TAACCAGA,-0.0457
21,AGTAATTC,0.189
22,CATATATA,0.272
23,TTATTAAA,0.264
24,CCGCGTCA,0.34
25,CCGCAACA,0.113
26,CCGTCGAA,0.0203

row,Sequence,PBM E-score
1,TCAATCGA,0.249
2,CCAATTGG,-0.0187
3,GAATATTA,0.188
4,ACGTCACA,0.484
5,ATGTCATA,0.442
6,CTTATGTC,0.105
7,CTTCCAAC,-0.0988
8,CACTGACA,0.08
9,CCCGTCAC,0.2
10,GCACTCTA,-0.0783
11,CTATGGCC,-0.271
12,ACGACCGT,-0.238
13,GATGATAC,0.127
14,GGCGTAAC,-0.0656
15,AGAAAAGA,0.112
16,CGTGACAA,0.108
17,CCTTACCA,-0.119
18,ATAGTCGA,0.168

# — the supplement of paper PMC3334620
